# Measurements published in PMC7862700, “An all-to-all approach to the identification of sequence-specific readers for epigenetic DNA modifications on cytosine”.
# Tests used:
# Test in all cases: DAPPL (digital affinity profiling via proximity ligation, sequencing); 10 mM Tris-HCl pH 7.5, 50 mM NaCl, 1 mM DTT, 4% glycerol, room temperature, 30 min; GST-TFs on glutathione beads, 16-mer random dsDNA library, 0.1% formaldehyde crosslink after washing; high values mean tight binding
# [1] = biological target: T1, FEV (Homo sapiens, UniProt Q99581 1-238); details: protein: recombinant; tags: N-terminal GST; dsDNA, one strand shown
# T1 sequence: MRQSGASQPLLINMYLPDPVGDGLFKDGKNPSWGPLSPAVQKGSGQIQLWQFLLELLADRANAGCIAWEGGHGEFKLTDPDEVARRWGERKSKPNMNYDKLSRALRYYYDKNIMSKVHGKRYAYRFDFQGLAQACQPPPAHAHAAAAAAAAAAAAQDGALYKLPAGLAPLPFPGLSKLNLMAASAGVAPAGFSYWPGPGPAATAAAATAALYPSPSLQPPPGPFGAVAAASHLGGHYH
# Procedure, shortened: (§1)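 The binding signal reported is, for every hexamer, its read frequency for a factor over its read frequency for the tag-only sample. Reads came from pools of yeast-expressed, GST-fused human transcription factors on glutathione beads, barcoded with DNA and mixed with that sample, which were incubated with 200 nmole of a random double-stranded 16-mer DNA library in Tris/NaCl/DTT/glycerol buffer at room temperature for 30 min. After washing, the pools were crosslinked with 0.1% formaldehyde, proximity-ligated with BsaI/T4 ligase for 1 h at 37 °C, PCR-amplified and sequenced on an Illumina NextSeq500.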
# [2] = biological target: ETV5 (Homo sapiens, UniProt P41161 1-510); details: protein: recombinant; tags: N-terminal GST; dsDNA, one strand shown
# Procedure, shortened: as §1
# [3] = biological target: HSF1 (Homo sapiens, UniProt Q00613 1-529); details: protein: recombinant; tags: N-terminal GST; chain copies: 3; dsDNA, one strand shown
# Procedure, shortened: as §1
# [4] = biological target: T2, SPIC (Homo sapiens, UniProt Q8N5J4 1-248); details: protein: recombinant; tags: N-terminal GST; dsDNA, one strand shown
# T2 sequence: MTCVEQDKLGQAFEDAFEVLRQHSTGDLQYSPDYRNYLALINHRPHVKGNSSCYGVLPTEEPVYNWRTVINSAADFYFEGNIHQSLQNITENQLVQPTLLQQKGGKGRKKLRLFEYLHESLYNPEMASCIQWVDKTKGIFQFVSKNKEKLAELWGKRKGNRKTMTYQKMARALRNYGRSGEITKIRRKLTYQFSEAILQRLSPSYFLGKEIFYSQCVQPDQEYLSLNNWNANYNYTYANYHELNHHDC
# Procedure, shortened: as §1
# [5] = biological target: ELF4 (Homo sapiens, UniProt Q99607 1-663); details: protein: recombinant; tags: N-terminal GST; dsDNA, one strand shown
# Procedure, shortened: as §1
# [6] = biological target: T3, ELK4 (Homo sapiens, UniProt P28324-2 1-405); details: protein: recombinant; tags: N-terminal GST; dsDNA, one strand shown
# T3 sequence: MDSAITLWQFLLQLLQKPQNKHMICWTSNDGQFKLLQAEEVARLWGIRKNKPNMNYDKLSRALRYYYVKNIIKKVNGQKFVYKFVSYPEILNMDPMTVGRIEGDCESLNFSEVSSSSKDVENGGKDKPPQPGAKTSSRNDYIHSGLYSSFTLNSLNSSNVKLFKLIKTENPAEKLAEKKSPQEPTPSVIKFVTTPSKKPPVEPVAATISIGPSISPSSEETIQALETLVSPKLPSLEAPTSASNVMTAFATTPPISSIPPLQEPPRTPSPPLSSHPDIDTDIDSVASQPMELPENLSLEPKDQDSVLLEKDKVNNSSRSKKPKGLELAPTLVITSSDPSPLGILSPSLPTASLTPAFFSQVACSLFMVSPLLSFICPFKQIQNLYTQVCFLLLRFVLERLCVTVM
# Procedure, shortened: as §1
# [7] = biological target: T4, ETV2 (Homo sapiens, UniProt O00321 1-342); details: protein: recombinant; tags: N-terminal GST; dsDNA, one strand shown
# T4 sequence: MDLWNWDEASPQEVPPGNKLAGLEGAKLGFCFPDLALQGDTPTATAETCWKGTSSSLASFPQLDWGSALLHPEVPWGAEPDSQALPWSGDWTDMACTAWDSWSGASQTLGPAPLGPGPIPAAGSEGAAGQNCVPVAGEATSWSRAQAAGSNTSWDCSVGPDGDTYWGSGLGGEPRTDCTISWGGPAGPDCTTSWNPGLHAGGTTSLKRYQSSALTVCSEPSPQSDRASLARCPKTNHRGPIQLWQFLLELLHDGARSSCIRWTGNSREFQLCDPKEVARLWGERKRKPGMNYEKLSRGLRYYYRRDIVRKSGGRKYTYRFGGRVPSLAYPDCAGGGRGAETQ
# Procedure, shortened: as §1
# [8] = biological target: T5, ELF3 (Homo sapiens, UniProt P78545 1-371); details: protein: recombinant; tags: N-terminal GST; dsDNA, one strand shown
# T5 sequence: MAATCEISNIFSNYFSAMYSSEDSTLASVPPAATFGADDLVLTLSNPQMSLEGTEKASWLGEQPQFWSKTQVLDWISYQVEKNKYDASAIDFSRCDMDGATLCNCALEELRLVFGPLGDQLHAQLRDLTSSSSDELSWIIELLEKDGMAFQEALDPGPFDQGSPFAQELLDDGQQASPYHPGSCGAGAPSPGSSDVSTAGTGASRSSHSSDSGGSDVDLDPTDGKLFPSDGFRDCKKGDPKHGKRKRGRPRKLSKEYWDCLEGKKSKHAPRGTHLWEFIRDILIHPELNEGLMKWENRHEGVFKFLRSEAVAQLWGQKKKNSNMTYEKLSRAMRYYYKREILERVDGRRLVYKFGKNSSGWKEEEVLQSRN
# Procedure, shortened: as §1
# [9] = biological target: CRX (Homo sapiens, UniProt O43186 1-299); details: protein: recombinant; tags: N-terminal GST; dsDNA, one strand shown
# Procedure, shortened: as §1
# [10] = biological target: ETV1 (Homo sapiens, UniProt P50549 1-477); details: protein: recombinant; tags: N-terminal GST; dsDNA, one strand shown
# Procedure, shortened: as §1
# [11] = biological target: T6, ERF (Homo sapiens, UniProt P50548 1-548); details: protein: recombinant; tags: N-terminal GST; dsDNA, one strand shown
# T6 sequence: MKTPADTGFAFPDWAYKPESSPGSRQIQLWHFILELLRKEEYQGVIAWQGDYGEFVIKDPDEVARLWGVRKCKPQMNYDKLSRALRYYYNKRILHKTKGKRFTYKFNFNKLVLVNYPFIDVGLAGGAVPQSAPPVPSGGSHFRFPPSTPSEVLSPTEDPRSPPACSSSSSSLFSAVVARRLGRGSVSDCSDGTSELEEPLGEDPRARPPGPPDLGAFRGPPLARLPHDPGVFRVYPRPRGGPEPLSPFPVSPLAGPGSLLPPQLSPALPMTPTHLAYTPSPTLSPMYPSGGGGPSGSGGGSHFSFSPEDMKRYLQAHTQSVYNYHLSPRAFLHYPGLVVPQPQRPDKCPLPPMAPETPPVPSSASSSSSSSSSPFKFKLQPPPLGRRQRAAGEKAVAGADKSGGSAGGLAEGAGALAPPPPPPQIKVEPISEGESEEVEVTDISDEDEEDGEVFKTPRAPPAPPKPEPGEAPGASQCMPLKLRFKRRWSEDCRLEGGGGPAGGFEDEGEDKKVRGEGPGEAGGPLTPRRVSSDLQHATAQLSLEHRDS
# Procedure, shortened: as §1
# [12] = biological target: T7, ETV3L (Homo sapiens, UniProt Q6ZN32 1-361); details: protein: recombinant; tags: N-terminal GST; dsDNA, one strand shown
# T7 sequence: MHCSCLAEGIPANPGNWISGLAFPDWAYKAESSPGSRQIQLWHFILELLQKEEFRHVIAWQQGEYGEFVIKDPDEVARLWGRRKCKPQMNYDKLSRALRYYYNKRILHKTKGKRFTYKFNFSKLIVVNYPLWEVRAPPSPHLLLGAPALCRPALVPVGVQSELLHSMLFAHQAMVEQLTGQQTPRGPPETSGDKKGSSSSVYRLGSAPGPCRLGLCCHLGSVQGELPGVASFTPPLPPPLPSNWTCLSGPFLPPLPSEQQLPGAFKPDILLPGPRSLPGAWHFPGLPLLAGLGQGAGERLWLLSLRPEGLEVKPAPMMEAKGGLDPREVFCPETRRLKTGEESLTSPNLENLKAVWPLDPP
# Procedure, shortened: as §1
# [13] = biological target: T8, ETS2 (Homo sapiens, UniProt P15036 1-469); details: protein: recombinant; tags: N-terminal GST; dsDNA, one strand shown
# T8 sequence: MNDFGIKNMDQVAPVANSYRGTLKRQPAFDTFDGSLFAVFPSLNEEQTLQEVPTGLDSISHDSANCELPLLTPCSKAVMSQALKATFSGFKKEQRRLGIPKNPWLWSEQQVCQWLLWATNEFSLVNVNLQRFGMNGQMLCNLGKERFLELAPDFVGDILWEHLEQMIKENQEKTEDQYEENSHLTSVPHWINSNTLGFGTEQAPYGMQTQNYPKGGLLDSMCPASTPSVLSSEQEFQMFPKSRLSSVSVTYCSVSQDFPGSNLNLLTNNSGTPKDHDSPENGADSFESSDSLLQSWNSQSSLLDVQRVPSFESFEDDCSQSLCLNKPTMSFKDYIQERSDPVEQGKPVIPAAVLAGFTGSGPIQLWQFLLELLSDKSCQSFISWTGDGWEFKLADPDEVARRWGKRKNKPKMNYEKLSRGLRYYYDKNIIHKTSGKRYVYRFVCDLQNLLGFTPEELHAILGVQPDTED
# Procedure, shortened: as §1
# [14] = biological target: T9, SPDEF (Homo sapiens, UniProt O95238 1-335); details: protein: recombinant; tags: N-terminal GST; dsDNA, one strand shown
# T9 sequence: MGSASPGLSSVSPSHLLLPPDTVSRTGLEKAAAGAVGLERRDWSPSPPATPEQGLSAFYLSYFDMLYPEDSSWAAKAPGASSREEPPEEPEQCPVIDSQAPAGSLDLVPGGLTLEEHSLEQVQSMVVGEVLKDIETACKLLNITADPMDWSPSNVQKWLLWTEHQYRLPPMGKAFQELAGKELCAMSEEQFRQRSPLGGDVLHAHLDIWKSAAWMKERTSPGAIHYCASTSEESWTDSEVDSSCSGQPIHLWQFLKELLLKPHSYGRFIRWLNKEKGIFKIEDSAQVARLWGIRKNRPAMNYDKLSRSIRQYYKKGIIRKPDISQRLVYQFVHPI
# Procedure, shortened: as §1
# [15] = biological target: T10, ETV7 (Homo sapiens, UniProt Q9Y603 1-341); details: protein: recombinant; tags: N-terminal GST; dsDNA, one strand shown
# T10 sequence: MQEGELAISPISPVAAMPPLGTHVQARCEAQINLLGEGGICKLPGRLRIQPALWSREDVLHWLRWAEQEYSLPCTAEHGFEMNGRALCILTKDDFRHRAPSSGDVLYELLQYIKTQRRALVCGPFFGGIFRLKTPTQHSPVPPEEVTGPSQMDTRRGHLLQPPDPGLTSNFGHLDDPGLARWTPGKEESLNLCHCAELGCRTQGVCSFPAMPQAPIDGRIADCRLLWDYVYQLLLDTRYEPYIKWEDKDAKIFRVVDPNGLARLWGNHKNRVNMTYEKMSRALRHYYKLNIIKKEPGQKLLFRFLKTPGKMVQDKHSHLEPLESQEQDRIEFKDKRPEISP
# Procedure, shortened: as §1
# [16] = biological target: T11, ELF5 (Homo sapiens, UniProt Q9UKW6-2 1-255); details: protein: recombinant; tags: N-terminal GST; dsDNA, one strand shown
# T11 sequence: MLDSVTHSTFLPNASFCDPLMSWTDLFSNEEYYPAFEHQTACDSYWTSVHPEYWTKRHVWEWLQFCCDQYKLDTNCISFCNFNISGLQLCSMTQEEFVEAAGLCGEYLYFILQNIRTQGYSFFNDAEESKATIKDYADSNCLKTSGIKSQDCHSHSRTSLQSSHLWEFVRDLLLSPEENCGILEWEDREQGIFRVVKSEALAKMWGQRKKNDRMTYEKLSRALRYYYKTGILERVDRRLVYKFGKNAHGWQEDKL
# Procedure, shortened: as §1
# [17] = biological target: T12, ETV3 (Homo sapiens, UniProt P41162-2 1-143); details: protein: recombinant; tags: N-terminal GST; dsDNA, one strand shown
# T12 sequence: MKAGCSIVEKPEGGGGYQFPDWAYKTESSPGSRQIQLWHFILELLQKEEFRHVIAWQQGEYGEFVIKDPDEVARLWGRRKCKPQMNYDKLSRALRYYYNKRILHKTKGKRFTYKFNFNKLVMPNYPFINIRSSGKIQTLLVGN
# Procedure, shortened: as §1
# [18] = biological target: ETV6 (Homo sapiens, UniProt P41212 1-452); details: protein: recombinant; tags: N-terminal GST; dsDNA, one strand shown
# Procedure, shortened: as §1
# CRX, sequence (O43186 whole entry): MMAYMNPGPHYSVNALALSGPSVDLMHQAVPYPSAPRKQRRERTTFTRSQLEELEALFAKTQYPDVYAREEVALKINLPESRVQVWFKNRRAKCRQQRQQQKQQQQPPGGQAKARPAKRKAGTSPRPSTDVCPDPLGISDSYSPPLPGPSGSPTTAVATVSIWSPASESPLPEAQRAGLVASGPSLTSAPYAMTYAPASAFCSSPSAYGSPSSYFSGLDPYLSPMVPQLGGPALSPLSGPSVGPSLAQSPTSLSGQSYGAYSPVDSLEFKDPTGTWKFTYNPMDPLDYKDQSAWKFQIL
# HSF1, sequence (Q00613 whole entry): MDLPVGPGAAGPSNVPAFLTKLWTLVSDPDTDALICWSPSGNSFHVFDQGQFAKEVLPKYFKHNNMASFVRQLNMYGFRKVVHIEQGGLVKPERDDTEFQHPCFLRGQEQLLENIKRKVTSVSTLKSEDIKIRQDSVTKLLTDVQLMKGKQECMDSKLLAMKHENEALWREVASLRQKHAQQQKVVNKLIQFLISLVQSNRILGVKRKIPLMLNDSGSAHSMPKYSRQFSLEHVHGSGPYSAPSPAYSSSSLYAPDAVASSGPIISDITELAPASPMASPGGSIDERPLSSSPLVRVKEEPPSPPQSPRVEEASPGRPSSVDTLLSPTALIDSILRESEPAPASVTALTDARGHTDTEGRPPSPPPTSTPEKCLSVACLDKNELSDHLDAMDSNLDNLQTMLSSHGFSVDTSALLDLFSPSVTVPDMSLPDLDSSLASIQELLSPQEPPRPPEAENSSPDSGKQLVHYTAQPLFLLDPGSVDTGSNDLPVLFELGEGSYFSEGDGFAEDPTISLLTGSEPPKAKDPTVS
# ETV6, sequence (P41212 whole entry): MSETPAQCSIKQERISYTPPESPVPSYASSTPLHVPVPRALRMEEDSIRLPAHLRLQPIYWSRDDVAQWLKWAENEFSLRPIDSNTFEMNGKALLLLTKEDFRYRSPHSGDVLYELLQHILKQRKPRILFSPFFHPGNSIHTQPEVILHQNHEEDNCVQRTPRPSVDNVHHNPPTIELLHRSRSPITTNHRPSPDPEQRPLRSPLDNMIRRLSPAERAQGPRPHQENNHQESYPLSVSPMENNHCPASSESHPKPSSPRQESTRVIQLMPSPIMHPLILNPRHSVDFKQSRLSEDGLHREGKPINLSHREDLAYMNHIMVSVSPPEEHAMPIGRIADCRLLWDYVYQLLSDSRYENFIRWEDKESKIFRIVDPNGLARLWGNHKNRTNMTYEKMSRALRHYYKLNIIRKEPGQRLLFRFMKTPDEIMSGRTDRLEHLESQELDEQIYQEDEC
# ETV1, sequence (P50549 whole entry): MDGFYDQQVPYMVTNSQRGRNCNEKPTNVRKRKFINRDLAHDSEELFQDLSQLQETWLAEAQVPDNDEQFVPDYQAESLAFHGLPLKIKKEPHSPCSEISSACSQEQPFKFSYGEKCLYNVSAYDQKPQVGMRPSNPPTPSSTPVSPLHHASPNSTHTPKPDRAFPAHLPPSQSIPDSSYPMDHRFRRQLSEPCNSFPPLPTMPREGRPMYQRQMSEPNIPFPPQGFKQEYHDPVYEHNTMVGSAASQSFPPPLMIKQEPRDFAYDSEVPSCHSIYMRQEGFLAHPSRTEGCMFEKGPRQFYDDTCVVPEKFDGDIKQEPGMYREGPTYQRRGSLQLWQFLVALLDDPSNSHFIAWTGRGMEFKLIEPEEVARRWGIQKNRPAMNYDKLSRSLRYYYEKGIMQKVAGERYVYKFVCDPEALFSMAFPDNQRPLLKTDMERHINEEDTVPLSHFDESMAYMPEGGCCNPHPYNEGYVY
# ETV5, sequence (P41161 whole entry): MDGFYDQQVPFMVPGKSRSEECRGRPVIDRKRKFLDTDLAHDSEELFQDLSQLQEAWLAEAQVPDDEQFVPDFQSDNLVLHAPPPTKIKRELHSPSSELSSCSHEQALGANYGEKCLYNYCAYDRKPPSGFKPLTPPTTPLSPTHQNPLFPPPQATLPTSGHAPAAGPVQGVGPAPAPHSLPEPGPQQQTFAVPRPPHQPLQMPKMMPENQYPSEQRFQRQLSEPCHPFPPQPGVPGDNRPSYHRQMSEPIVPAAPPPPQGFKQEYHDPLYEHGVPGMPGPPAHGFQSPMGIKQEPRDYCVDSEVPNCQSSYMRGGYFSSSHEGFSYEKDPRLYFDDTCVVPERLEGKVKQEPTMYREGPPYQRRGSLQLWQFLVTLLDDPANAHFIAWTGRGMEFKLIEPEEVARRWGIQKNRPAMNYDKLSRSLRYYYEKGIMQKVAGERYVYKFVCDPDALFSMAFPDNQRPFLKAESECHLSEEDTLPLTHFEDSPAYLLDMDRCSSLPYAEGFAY
# ELF4, sequence (Q99607 whole entry): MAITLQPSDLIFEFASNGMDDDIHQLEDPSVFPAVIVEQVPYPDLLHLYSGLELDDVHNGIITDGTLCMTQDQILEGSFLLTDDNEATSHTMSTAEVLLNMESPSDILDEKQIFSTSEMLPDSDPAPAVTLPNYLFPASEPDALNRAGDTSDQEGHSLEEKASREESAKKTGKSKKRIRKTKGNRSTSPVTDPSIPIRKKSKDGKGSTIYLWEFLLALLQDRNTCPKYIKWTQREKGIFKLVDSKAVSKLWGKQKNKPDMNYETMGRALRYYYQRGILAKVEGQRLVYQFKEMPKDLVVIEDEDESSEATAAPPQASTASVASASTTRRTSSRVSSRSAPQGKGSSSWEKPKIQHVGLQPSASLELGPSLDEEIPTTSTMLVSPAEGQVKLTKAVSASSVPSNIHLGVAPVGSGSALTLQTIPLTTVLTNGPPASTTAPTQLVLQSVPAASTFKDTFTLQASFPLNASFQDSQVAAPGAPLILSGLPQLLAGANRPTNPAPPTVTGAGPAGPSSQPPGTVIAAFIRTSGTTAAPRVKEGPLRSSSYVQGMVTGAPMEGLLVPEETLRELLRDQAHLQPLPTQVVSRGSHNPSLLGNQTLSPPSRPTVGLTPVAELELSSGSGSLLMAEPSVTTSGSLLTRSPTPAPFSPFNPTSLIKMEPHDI
sequence,measurement,setting,value
TATATT,binding signal,[1],"1.39 fold enrichment (6-mer frequency, TF over GST control)"
same,binding signal,[2],"1.43 fold enrichment (6-mer frequency, TF over GST control)"
same,binding signal,[3],"1.58 fold enrichment (6-mer frequency, TF over GST control)"
same,binding signal,[4],"1.56 fold enrichment (6-mer frequency, TF over GST control)"
same,binding signal,[5],"1.32 fold enrichment (6-mer frequency, TF over GST control)"
same,binding signal,[6],"1.65 fold enrichment (6-mer frequency, TF over GST control)"
same,binding signal,[7],"1.41 fold enrichment (6-mer frequency, TF over GST control)"
same,binding signal,[8],"1.58 fold enrichment (6-mer frequency, TF over GST control)"
same,binding signal,[9],"1.93 fold enrichment (6-mer frequency, TF over GST control)"
same,binding signal,[10],"1.44 fold enrichment (6-mer frequency, TF over GST control)"
same,binding signal,[11],"1.43 fold enrichment (6-mer frequency, TF over GST control)"
same,binding signal,[12],"1.5 fold enrichment (6-mer frequency, TF over GST control)"
same,binding signal,[13],"1.31 fold enrichment (6-mer frequency, TF over GST control)"
same,binding signal,[14],"1.32 fold enrichment (6-mer frequency, TF over GST control)"
same,binding signal,[15],"1.4 fold enrichment (6-mer frequency, TF over GST control)"
same,binding signal,[16],"1.35 fold enrichment (6-mer frequency, TF over GST control)"
same,binding signal,[17],"1.44 fold enrichment (6-mer frequency, TF over GST control)"
same,binding signal,[18],"1.37 fold enrichment (6-mer frequency, TF over GST control)"
